High-throughput results deposited in PubChem by several laboratories.
Shown are actives, neighbours in structure and some others; about 1.6% of the full set was active somewhere.
Beta2AR agonist: human beta-2 adrenergic receptor agonism by FAP; Am2.2-beta2AR cells, FAP receptor internalization, flow cytometry; 0.43% of 340,000 active; P07550; response, % (no concentration beside the values);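 active means response above a set limit, near 3 SD of response in nonfluorescent compounds, cut at about 42% in these data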
Target sequence (P07550 whole entry, looked up): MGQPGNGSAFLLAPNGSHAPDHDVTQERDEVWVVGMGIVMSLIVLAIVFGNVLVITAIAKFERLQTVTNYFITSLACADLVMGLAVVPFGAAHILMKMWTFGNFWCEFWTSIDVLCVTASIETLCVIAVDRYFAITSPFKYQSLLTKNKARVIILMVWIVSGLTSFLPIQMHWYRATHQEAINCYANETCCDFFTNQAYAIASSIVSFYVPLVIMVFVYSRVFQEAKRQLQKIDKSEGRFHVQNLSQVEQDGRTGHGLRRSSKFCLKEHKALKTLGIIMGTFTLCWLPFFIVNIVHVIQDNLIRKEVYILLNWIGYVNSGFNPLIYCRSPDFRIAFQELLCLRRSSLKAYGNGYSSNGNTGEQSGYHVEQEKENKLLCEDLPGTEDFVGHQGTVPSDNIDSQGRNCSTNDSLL
dFosB act-1: activators of mouse delta FosB homodimer; P13346; purified delta FosB, TAMRA-CDK5 oligo fluorescence polarization; percent of positive-control signal above neutral wells; activation, % at 25 µM; 0.99% of 340,000 active; AID 493131;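 active means mean activation above about 17%, with every replicate also reaching it, limit read from the data, passing the limit was not always enough; inconclusive means only one of the two conditions met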
DYRK1A inh: inhibitors of rat Dyrk1A kinase. ADP-Glo luminescence, NFATc1 peptide. inhibition, % at 12.5 µM. 0.43% of 310,000 active. AID 504441. Q63470; in the data active means inhibition above about 50%;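 further: plate controls were vehicle with enzyme for no effect and no enzyme for full effect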
Bfl-1 A1 inh: inhibitors of the anti-apoptotic protein A1, read as caspase activation | 0.066% of 330,000 active | MEF A1-2A-BIM cells, Caspase-Glo 3/7 luminescence, 3 h; percent of clofoctol response, vehicle zero | caspase activation, % (concentration not given with the values);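 active means over half of replicate activation scores above 10%, or exactly half above 10 with the replicate mean above 10; inconclusive means replicate mean below 10 yet half the replicates above 10; inactive means over half of replicates below 10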
dFosB act-2: activators of mouse delta FosB homodimer DNA binding | shares compounds with dFosB act-1 | purified delta FosB, TAMRA-CDK5 oligo fluorescence polarization; normalised: neutral wells 0, positive control 100 | activation, % at 24.9 µM | 2,400 tested, under 10 active;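 active means highest replicate activation at or above 34% and every replicate reaching that threshold; inconclusive means meets only one of the two criteria; inactive means meets neither criterion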;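 further: higher polarization means more probe DNA bound by delta FosB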
An asterisk follows results filed as active; ? = inconclusive; . = no result given.

SMILES	Beta2AR agonist	dFosB act-1	DYRK1A inh	Bfl-1 A1 inh	dFosB act-2
COc1ccc(C(=O)N2C(=O)c3ccc(N)cc3C2=O)cc1	-3	49*	-1	-3	4
CCOc1ccc(-n2c(SCC(=O)Nc3cc(C)on3)nc3c([nH]c4ccccc43)c2=O)cc1	2	41*	2	-1	3
O=C(COC(=O)/C=C/c1cc(Br)ccc1F)Nc1ccc2[nH]c(=O)[nH]c2c1	-1	41*	12	0	1
O=C(c1ccccc1)N(C(=O)c1ccccc1)N1CCCC1	-5	-2	-2	.	.
CCn1c(SCc2nc3ccccc3c(=O)[nH]2)nc2ccccc2c1=O	-4	3	4	0	.
O=C(COC(=O)c1cc(=O)[nH]c2ccccc12)Nc1ccc(Cl)cn1	-3	19*	0	1	1
CC[C@H](C)Cc1cn([C@@H](CCCN=C(NC(=O)OC(C)(C)C)NC(=O)OC(C)(C)C)C(=O)NCCCCCCCCCCC(=O)N2CCN(C(=O)OC(C)(C)C)CC2)nn1	9	33*	-2	0	.
CCCN(CCC)S(=O)(=O)c1ccc(Cl)c(OC)c1	-6	-2	-1	0	.
C=CCn1c(SCc2nc3ccccc3c(=O)[nH]2)nc2scc(C3CC3)c2c1=O	-1	33*	-5	0	3
Cc1ccc(Nc2nnc(SCc3nc4ccccc4c(=O)[nH]3)s2)cc1	7	43*	14	-1	-1
CC1Cc2ccccc2N1S(=O)(=O)c1cnc[nH]1 (stereo not drawn)	24	-4	3	1	.
COc1ccc(OC)c(C=NNC(=O)c2ccc(NS(=O)(=O)c3cccs3)cc2)c1	.	.	.	-1	.
Cc1c(N=C2N=C(NC(=O)Nc3ccc(Cl)cc3)c3ccccc32)c(=O)n(-c2ccccc2)n1C	2	38*	-3	1	-30
CCN(CC)c1nc(NN)nc(Nc2ccc(C)c(Cl)c2)n1	16	42*	-2	0	?
COc1ccccc1NC(=O)NNC(=O)c1ccc2ccccc2c1	-4	-10	8	0	.
COc1cc(OC)cc(C(=O)NC(=S)Nc2ccc3[nH]c(=O)[nH]c3c2)c1	5	24*	0	0	-1
C[C@@H]1CN([C@@H](C)CO)C(=O)c2cccc(NC(=O)Nc3ccccc3)c2O[C@H]1CN(C)C(=O)Nc1cccc2ccccc12	7	-10	4	0	.
Cc1noc(C)c1CSCC(=O)N(C)CC(=O)Nc1ccccc1Br	-1	0	3	-1	.
CCOc1ccc(Cn2nnc(-c3ccc(S(C)(=O)=O)cc3)n2)cc1OCC	-13	-2	.	0	.
CCC(C)C(NC(=O)c1ccccc1NC(=O)c1ccco1)C(=O)NC1CCCCC1 (stereo not drawn)	8	31*	5	0	1
CCOC(=O)c1cnc(SCC(=O)Nc2cc(C(F)(F)F)ccc2N2CCOCC2)nc1N	-1	20*	-1	-1	-1
O=C(CC1C(=O)NCCN1Cc1ccc(F)c(F)c1)NCCCn1ccnc1 (stereo not drawn)	0	2	-3	0	.
Cc1cc(N2CCN(C)CC2)nc2ccc(NC(=S)N3CCN(c4cccc(Cl)c4)CC3)cc12	26	51*	-3	1	5
COc1cc(-c2cc(C(=O)Nc3cc(S(=O)(=O)N4CCOCC4)ccc3C)c3ccccc3n2)cc(OC)c1OC	8	44*	9	.	2
Clc1cccc(-c2ccnc3nc(-n4cccc4)nn23)c1	-31	37*	-3	0	-2
SMILES	Beta2AR agonist	dFosB act-1	DYRK1A inh	Bfl-1 A1 inh	dFosB act-2
CC1CCN(S(=O)(=O)c2ccc(NC(=O)Cn3nnc(-c4ccccc4)n3)cc2)CC1	5	?	.	0	.
Cc1cc(NC(=O)C(C)Sc2nnc(NCc3ccco3)s2)no1 (stereo not drawn)	0	-5	-4	0	.
O=C(CSc1nnc(NC(=O)C2CC2)s1)Nc1cccc(F)c1	-2	28*	-3	0	-1
O=C(Nc1nc(-c2ccc3ccccc3c2)cs1)c1ccc(N2C(=O)CCC2=O)cc1	-11	45*	4	0	-2
Clc1ccc(-c2ccnc(Oc3cc(Cl)ccc3Cl)n2)cc1	10	19*	0	0	-7
COc1ccc(NC(=O)O/N=C/c2ccccc2Cl)cc1	2	6	-2	-2	.
NNC(=O)c1[nH]c2ccc([N+](=O)[O-])cc2c1-c1ccccc1	4	-16	12	1	.
Cc1ccsc1C(=O)NCCc1c[nH]c2ccccc12	-6	4	0	-3	.
O=C1c2cccc3cccc(c23)C(=O)N1CCCN1CCN(c2ccc(F)cc2)CC1	-3	46*	-3	0	0
O=C1CC(C(=O)Nc2ccc(Cl)cc2)n2ncnc2N1 (stereo not drawn)	-1	0	.	1	.
CS(=O)(=O)c1ccc(C(=O)CN2C(=O)NC3(CCCc4ccccc43)C2=O)cc1 (stereo not drawn)	-2	-12	3	1	.
S=C(Nc1ccc(Cl)cc1)c1nc2ccccc2[nH]1	-3	29*	1	-6	1
Cc1ccc(NC(=O)C2CC(=O)n3c(nc4ccccc43)N2)cc1C (stereo not drawn)	9	31*	-2	2	-2
COc1ccc(-n2c(SCC(=O)N3CCc4ccccc43)nnc2-c2c[nH]c3ccccc23)cc1	-4	49*	-2	0	3
CS(=O)(=O)c1ccc(-c2sc3ccccc3c2C(=O)N2CCN(c3ccc(F)cc3)CC2)cc1	-2	-10	4	-13	.
Cc1ccccc1CNc1ccc(C(CC(N)=O)NC(=O)c2ccccc2)cc1[N+](=O)[O-] (stereo not drawn)	0	28*	3	0	-1
COc1ccc(NC(=O)Cn2nnc(C(=O)Nc3ccc(F)c(Cl)c3)c2N)cc1OC	2	23*	-4	-1	3
Oc1ccccc1-c1csc(-c2ccccc2)n1	4	4	2	1	.
Cc1ccc([C@@H]2[C@@H]3C(=O)N(c4ccccc4)C(=O)[C@@H]3[C@]3(C)C(=O)N(CC4CC4)CC(=O)N23)o1	-9	1	7	0	.
C=CCN1C(=O)c2ccc(C(=O)N(CC)CC(=O)Nc3cc(Cl)ccc3C)cc2C1=O	-10	-15	4	0	.
COc1ccc(/C=C(\NC(=O)c2ccccc2Cl)C(=O)NCCCC(=O)O)cc1	-1	-2	-3	.	.
Cc1nn(-c2ccccc2)c2nc(C(F)F)cc(C(F)F)c12	1	-2	.	0	.
CC(=O)Nc1ccc2nc(NC(=O)c3cccs3)sc2c1	-1	22*	-1	-8	-2
Cc1ccc(-c2nnn(CC(=O)Nc3ccc(S(=O)(=O)N4CCC(C)CC4)cc3)n2)cc1	0	68*	5	2	7
Oc1cccc(C(O)CNCc2ccc(-c3ccccc3)cc2)c1 (stereo not drawn)	28	2	1	0	.
COc1ccc2oc(C(=O)OCC(=O)NCCc3ccc(S(N)(=O)=O)cc3)c(C)c2c1	5	26*	.	1	5
Fc1ccc(-c2noc(-c3ccc4c(c3)CCO4)n2)cc1	1	28*	-4	-5	3
CCOc1ccc(-c2nnn(CC(=O)Nc3ccccc3OC)n2)cc1OCC	0	59*	1	0	0
